Results reported in PMC7862700, “An all-to-all approach to the identification of sequence-specific readers for epigenetic DNA modifications on cytosine”.

How the values were obtained:
Assay in all cases: DAPPL (digital affinity profiling via proximity ligation, sequencing); 10 mM Tris-HCl pH 7.5, 50 mM NaCl, 1 mM DTT, 4% glycerol, room temperature, 30 min; GST-TFs on glutathione beads, 16-mer random dsDNA library, 0.1% formaldehyde crosslink after washing; high values mean tight binding
Conditions in all cases: protein: recombinant; tags: N-terminal GST; dsDNA, one strand shown
FLI1 = target: T1, FLI1 (Homo sapiens, UniProt Q01543 1-452)
T1 sequence: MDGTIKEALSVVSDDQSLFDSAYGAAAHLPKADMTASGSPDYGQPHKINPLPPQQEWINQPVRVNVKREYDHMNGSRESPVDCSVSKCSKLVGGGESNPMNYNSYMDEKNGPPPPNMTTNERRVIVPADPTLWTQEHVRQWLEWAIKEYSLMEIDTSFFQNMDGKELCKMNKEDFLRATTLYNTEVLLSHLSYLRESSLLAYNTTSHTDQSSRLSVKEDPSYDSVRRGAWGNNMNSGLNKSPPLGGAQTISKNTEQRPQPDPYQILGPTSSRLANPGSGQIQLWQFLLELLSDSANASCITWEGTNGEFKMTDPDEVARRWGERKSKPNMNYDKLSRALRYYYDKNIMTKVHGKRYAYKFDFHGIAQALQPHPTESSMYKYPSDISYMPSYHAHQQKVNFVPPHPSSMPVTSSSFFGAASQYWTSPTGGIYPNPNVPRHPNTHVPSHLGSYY
Method in brief: (§1)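 Human transcription factors carrying a GST fusion were produced in yeast, bound to glutathione beads, tagged with DNA barcodes and pooled together with a tag-only sample. Each pool was held with 200 nmole of a random double-stranded 16-mer DNA library in Tris/NaCl/DTT/glycerol buffer for 30 min at room temperature, then washed, crosslinked in 0.1% formaldehyde, proximity-ligated with BsaI/T4 ligase (1 h, 37 °C), PCR-amplified and sequenced on an Illumina NextSeq500. Binding signal is the read frequency of each hexamer for a given factor divided by its frequency in the tag-only sample.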

ELK1 = target: T2, ELK1 (Homo sapiens, UniProt P19419 1-428)
T2 sequence: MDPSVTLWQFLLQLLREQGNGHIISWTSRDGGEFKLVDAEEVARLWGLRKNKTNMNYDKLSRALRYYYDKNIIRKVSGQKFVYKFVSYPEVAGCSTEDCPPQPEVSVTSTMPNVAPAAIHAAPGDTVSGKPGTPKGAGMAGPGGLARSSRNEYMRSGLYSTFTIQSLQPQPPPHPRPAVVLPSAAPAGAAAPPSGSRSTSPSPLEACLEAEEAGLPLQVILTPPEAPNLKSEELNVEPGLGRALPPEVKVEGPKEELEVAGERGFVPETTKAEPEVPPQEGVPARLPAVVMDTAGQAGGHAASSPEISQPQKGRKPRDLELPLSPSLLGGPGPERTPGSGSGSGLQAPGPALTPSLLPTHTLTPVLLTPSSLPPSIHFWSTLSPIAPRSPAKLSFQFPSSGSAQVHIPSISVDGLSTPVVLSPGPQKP
Method in brief: as §1

ERG = target: T3, ERG (Homo sapiens, UniProt P11308 1-479)
T3 sequence: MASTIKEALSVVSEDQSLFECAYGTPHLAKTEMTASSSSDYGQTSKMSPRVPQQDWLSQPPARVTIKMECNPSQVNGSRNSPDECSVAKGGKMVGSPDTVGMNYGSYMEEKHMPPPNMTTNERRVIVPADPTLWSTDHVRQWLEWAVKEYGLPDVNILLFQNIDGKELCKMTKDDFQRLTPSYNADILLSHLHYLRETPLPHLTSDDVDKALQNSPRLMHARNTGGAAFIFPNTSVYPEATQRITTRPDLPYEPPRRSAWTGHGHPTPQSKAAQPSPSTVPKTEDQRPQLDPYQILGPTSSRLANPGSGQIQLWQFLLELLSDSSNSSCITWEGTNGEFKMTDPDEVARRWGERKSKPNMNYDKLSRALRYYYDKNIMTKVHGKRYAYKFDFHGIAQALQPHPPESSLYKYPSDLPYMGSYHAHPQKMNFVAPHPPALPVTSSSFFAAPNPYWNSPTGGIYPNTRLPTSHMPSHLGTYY
Method in brief: as §1

ELF1 = ELF1 (Homo sapiens, UniProt P32519 1-619)
Sequence of ELF1 (P32519 whole entry): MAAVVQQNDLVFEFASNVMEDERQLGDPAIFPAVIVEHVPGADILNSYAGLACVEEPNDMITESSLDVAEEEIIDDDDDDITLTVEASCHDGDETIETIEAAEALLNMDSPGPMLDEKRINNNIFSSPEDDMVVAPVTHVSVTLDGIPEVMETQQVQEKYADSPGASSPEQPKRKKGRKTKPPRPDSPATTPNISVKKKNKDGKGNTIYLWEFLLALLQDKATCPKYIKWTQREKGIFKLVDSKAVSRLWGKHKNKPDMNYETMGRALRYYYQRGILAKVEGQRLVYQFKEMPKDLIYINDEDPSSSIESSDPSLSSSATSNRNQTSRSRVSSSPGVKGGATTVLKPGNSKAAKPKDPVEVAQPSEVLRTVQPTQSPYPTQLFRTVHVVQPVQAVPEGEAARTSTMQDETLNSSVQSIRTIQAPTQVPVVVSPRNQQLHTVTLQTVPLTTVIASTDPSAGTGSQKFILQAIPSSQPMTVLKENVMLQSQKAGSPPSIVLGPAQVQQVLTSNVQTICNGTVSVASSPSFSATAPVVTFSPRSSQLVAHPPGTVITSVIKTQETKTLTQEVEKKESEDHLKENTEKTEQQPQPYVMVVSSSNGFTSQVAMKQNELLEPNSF
Method in brief: as §1

EHF = target: T4, EHF (Homo sapiens, UniProt Q9NZC4 1-300)
T4 sequence: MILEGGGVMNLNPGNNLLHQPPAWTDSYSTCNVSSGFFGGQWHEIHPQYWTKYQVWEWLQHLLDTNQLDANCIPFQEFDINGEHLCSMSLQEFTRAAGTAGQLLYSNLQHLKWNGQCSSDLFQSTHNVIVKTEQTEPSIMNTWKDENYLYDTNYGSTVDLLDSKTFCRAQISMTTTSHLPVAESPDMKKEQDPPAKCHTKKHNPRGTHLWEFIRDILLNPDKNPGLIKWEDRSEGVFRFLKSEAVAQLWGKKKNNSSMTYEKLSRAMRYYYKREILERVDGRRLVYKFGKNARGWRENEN
Method in brief: as §1

SPIB = SPIB (Homo sapiens, UniProt Q01892 1-262)
Sequence of SPIB (Q01892 whole entry): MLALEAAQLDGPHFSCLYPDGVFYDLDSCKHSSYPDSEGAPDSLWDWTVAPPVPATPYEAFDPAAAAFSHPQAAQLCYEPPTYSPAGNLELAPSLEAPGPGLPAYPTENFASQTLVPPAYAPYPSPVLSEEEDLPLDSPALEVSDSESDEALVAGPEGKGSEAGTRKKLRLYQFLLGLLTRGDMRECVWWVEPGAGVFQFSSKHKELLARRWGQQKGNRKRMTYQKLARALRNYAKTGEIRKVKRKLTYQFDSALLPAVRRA
Method in brief: as §1

ELK3 = target: T5, ELK3 (Homo sapiens, UniProt P41970 1-407)
T5 sequence: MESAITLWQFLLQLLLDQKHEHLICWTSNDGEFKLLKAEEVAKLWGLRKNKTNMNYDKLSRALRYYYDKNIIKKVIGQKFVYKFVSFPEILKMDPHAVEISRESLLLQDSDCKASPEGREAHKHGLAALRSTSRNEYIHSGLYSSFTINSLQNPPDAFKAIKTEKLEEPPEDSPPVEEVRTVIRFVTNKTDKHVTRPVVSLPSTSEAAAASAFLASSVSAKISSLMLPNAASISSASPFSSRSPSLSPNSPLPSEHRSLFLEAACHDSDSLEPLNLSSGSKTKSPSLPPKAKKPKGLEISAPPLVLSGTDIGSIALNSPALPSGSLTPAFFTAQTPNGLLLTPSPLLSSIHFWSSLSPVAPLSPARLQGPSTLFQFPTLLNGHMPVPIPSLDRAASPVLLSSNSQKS
Method in brief: as §1

FEV = target: T6, FEV (Homo sapiens, UniProt Q99581 1-238)
T6 sequence: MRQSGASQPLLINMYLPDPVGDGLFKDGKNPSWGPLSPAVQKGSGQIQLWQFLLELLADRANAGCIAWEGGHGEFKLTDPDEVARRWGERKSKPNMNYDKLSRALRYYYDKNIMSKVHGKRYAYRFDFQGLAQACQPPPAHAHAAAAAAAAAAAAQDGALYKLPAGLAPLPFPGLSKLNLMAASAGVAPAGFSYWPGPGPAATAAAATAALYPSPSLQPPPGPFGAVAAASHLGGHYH
Method in brief: as §1

ETV5 = ETV5 (Homo sapiens, UniProt P41161 1-510)
Sequence of ETV5 (P41161 whole entry): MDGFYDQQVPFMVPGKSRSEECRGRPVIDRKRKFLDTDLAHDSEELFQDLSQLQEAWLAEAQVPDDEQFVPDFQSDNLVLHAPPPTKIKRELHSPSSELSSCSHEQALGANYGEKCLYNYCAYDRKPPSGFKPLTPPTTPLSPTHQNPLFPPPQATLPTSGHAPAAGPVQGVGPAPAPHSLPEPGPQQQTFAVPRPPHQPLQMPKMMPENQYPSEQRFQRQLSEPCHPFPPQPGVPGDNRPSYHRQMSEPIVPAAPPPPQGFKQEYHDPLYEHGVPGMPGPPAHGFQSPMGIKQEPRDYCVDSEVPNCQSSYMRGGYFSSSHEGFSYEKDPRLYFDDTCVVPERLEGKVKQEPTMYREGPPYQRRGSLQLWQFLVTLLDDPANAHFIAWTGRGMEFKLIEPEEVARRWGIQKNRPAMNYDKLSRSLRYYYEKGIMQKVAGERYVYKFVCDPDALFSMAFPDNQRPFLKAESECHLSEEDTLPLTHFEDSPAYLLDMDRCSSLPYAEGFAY
Method in brief: as §1

SPIC = target: T7, SPIC (Homo sapiens, UniProt Q8N5J4 1-248)
T7 sequence: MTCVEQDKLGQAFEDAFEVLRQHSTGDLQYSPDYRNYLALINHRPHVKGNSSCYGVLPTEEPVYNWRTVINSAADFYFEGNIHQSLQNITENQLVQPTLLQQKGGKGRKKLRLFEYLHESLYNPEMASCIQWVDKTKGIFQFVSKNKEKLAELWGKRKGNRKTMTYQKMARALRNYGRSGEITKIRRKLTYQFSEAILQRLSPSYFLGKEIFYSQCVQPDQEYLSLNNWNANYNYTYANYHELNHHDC
Method in brief: as §1

ELF4 = ELF4 (Homo sapiens, UniProt Q99607 1-663)
Sequence of ELF4 (Q99607 whole entry): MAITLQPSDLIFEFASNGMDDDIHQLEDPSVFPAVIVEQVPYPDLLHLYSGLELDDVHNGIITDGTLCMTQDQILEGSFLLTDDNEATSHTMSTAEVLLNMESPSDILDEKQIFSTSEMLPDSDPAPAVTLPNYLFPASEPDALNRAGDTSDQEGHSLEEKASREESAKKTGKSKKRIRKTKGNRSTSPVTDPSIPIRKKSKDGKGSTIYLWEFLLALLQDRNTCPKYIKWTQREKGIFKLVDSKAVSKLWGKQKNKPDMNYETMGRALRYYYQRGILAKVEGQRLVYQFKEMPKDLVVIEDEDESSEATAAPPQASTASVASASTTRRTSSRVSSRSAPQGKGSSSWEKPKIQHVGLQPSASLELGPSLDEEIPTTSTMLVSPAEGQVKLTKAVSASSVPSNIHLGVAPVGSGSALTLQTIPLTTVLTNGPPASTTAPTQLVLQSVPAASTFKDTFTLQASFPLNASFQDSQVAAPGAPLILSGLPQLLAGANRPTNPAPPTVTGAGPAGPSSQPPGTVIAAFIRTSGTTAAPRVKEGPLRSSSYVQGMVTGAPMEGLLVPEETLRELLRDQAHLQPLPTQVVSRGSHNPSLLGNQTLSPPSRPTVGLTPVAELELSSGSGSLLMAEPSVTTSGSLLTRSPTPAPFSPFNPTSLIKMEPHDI
Method in brief: as §1

ETV1 = ETV1 (Homo sapiens, UniProt P50549 1-477)
Sequence of ETV1 (P50549 whole entry): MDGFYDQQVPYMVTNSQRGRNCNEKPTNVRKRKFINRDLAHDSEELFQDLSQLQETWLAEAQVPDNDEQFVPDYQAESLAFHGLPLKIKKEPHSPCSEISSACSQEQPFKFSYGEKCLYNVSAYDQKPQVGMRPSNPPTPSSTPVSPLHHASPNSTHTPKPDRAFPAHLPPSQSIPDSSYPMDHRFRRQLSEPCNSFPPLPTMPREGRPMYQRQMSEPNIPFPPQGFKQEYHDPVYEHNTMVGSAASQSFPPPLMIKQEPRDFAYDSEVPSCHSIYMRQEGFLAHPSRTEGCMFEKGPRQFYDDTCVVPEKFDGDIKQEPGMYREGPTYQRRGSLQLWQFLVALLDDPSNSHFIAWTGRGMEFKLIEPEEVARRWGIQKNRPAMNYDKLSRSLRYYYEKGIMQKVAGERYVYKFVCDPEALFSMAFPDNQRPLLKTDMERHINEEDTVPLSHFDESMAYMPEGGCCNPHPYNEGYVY
Method in brief: as §1

ERF = target: T8, ERF (Homo sapiens, UniProt P50548 1-548)
T8 sequence: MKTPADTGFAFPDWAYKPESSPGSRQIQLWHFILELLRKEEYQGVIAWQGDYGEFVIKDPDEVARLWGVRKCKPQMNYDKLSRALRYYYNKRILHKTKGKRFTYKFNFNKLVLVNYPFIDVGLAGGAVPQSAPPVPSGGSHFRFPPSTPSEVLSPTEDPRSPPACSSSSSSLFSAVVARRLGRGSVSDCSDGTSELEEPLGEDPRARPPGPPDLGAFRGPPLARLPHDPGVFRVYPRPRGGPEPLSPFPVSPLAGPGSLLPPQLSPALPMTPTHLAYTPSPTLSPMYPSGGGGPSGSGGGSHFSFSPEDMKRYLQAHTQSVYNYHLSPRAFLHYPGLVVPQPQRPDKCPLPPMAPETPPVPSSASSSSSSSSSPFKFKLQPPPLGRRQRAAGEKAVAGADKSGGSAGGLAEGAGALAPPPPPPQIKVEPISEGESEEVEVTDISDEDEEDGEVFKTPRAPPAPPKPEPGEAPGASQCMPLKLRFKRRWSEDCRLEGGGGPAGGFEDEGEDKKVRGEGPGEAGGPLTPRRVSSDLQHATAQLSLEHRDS
Method in brief: as §1

ETV3L = target: T9, ETV3L (Homo sapiens, UniProt Q6ZN32 1-361)
T9 sequence: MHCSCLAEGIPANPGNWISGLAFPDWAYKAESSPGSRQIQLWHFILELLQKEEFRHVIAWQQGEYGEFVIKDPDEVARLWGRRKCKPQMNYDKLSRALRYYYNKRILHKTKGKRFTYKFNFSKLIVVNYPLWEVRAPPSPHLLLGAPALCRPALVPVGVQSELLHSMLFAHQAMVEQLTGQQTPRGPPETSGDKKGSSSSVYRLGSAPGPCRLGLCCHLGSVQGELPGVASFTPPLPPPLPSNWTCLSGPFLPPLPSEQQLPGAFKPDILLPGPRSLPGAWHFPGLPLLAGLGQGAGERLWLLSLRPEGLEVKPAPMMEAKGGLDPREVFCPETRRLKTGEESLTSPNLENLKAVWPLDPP
Method in brief: as §1

ETS2 = target: T10, ETS2 (Homo sapiens, UniProt P15036 1-469)
T10 sequence: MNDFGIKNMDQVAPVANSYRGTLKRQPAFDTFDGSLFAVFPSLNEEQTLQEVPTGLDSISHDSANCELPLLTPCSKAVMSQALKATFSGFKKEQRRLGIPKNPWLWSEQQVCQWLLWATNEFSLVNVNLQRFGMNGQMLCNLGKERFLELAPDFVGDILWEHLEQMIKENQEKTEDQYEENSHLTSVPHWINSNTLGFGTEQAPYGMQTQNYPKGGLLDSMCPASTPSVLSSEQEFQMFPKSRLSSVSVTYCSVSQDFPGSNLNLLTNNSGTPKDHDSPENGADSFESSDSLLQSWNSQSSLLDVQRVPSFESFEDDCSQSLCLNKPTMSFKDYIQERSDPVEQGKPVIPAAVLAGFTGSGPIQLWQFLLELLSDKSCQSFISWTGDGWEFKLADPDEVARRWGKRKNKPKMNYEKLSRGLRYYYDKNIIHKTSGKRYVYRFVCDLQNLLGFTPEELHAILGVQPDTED
Method in brief: as §1

SPDEF = target: T11, SPDEF (Homo sapiens, UniProt O95238 1-335)
T11 sequence: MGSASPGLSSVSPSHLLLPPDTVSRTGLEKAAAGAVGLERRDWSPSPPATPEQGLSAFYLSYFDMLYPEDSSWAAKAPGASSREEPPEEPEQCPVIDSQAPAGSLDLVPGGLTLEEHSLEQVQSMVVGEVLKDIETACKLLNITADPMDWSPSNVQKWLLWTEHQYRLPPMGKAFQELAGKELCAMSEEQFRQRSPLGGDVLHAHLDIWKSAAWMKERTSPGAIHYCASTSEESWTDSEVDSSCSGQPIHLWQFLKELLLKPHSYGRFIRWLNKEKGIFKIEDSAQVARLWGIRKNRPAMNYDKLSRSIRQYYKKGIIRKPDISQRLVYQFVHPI
Method in brief: as §1

ETV3 = target: T12, ETV3 (Homo sapiens, UniProt P41162-2 1-143)
T12 sequence: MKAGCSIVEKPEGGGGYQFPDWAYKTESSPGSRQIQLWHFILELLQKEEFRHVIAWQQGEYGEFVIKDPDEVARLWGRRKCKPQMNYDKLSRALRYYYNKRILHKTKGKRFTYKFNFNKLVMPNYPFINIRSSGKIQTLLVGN
Method in brief: as §1

ETV6 = ETV6 (Homo sapiens, UniProt P41212 1-452)
Sequence of ETV6 (P41212 whole entry): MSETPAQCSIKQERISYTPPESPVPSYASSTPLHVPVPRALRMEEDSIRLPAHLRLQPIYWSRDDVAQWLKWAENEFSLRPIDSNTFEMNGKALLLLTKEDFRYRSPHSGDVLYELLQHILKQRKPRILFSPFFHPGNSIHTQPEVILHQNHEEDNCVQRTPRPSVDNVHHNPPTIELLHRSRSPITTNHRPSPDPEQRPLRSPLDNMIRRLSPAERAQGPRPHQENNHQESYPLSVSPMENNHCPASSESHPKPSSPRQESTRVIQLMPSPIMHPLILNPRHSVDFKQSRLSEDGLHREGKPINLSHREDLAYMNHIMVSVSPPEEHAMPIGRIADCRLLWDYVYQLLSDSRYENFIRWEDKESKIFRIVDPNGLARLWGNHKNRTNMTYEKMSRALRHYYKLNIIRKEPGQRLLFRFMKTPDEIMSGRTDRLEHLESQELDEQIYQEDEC
Method in brief: as §1

TAACCG was tested, and the binding signal (FLI1) was 1.06 fold enrichment (6-mer frequency, TF over GST control), the binding signal (ELK1) was 1.05 fold enrichment (6-mer frequency, TF over GST control) and the binding signal (ERG) was 1.06 fold enrichment (6-mer frequency, TF over GST control). The binding signal (ELF1) was 1.1 fold enrichment (6-mer frequency, TF over GST control), the binding signal (EHF) was 1.06 fold enrichment (6-mer frequency, TF over GST control) and the binding signal (SPIB) was 1.18 fold enrichment (6-mer frequency, TF over GST control). For the same sequence, the binding signal (ELK3) was 1.13 fold enrichment (6-mer frequency, TF over GST control), the binding signal (FEV) was 1.25 fold enrichment (6-mer frequency, TF over GST control) and the binding signal (ETV5) was 1.07 fold enrichment (6-mer frequency, TF over GST control). For the same sequence, the binding signal (SPIC) was 1.08 fold enrichment (6-mer frequency, TF over GST control), the binding signal (ELF4) was 1.06 fold enrichment (6-mer frequency, TF over GST control) and the binding signal (ETV1) was 1.09 fold enrichment (6-mer frequency, TF over GST control). For the same sequence, the binding signal (ERF) was 1.12 fold enrichment (6-mer frequency, TF over GST control), the binding signal (ETV3L) was 1.08 fold enrichment (6-mer frequency, TF over GST control) and the binding signal (ETS2) was 1.07 fold enrichment (6-mer frequency, TF over GST control). For the same sequence, the binding signal (SPDEF) was 1.1 fold enrichment (6-mer frequency, TF over GST control), the binding signal (ETV3) was 1.09 fold enrichment (6-mer frequency, TF over GST control) and the binding signal (ETV6) was 1.08 fold enrichment (6-mer frequency, TF over GST control).
